High-throughput results: PubChem, Broad Institute
Shown are actives, neighbours in structure and some others; about 6.8% of the full set was active somewhere.
C diff growth – blocks growth of Clostridium difficile; Clostridium difficile clinical isolate growth, OD600, 24 h; active compounds read low; growth activity, negative = inhibition, % at 16 µg/mL (by protocol); actives 0.25% (n = 86,000);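 active means mean growth activity at or below -80% and every replicate also at or below -80%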;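 further: 0% = DMSO wells and -100% = levofloxacin 16 µg/mL wells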
Tcruzi prolif – blocks T. cruzi growth in NIH3T3 culture. AID 624255. inhibition, % at 8.34 µM. actives 5.9% (n = 77,000). T. cruzi beta-gal in NIH3T3, GalScreen luminescence, 90 h;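 active means mean inhibition above about 93%, with at least 55% of replicates each passing it, limit read from the data, passing the limit was not always enough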
Pf Dd2 growth – blocks growth of Plasmodium falciparum Dd2 parasites | P. falciparum Dd2 growth, SYBR Green, 72 h; active compounds read low | activity change, % at 10 µM | actives 2.3% (n = 94,000) | AID 1159554; in the data active means activity change below about -80%
* = called active by the depositor; . = no result shown; ! = not confirmed by another sample.

SMILES | C diff growth | Tcruzi prolif | Pf Dd2 growth
Cc1ccc(S(=O)(=O)N[C@@H]2CC[C@H](CCn3cc(C4(O)CCCC4)nn3)O[C@@H]2CO)cc1 | 0 | -6 | -10
C[C@@H]1CN([C@H](C)CO)C(=O)c2cc(NC(=O)NC3CCCCC3)ccc2O[C@@H](C)CCCCO[C@H]1CN(C)C(=O)Nc1ccc(F)cc1 | 0 | . | -52
CC(C)NC(=O)N1[C@H](CO)[C@H](c2ccccc2-c2ccc(F)cc2)[C@@H]1C#N | -1 | . | 3
N#Cc1cccc(-c2ccc3c(c2)[C@H]2[C@H](CCN2Cc2cncnc2)[C@H](CO)N3)c1 | -11 | 53 | -53
COC(=O)C[C@@H]1C=C[C@@H](NC(=O)c2ccccc2)[C@@H](CO)O1 | . | 22 | -3
COc1ccc(NC(=O)Nc2ccc3c(c2)C(=O)N([C@@H](C)CO)C[C@H](C)[C@H](CN(C)S(=O)(=O)c2ccc(OC)cc2)OCCCC[C@@H](C)O3)cc1 | 4 | 43 | -88*
CC(C)C#Cc1ccc([C@@H]2[C@@H](CO)N3CCCCN(C(=O)NC(C)C)C[C@H]23)cc1 | -13 | 92 | 19
CC(=O)N1CC[C@H]2[C@H](CO)Nc3ccc(-c4ccc(F)cc4)cc3[C@H]21 | -10 | 64 | -10
COc1ccc(CN2CC3(CCN(C(=O)c4ccccc4)CC3)c3c([nH]c4cc(OC)ccc34)[C@@H]2CO)cc1 | 1 | . | -88*
C[C@@H]1CN([C@@H](C)CO)C(=O)Cc2cc(NS(=O)(=O)c3cccs3)ccc2O[C@@H]1CN(C)Cc1ccc(C(=O)Nc2ccccc2N)cc1 | 10 | 40 | -68
CN(C)C(=O)[C@@H]1[C@@H](CO)[C@@H]2Cn3c(cccc3=O)[C@H]1N2C(=O)c1ccccc1 | -2 | 53 | 3
C[C@H](CO)N1C[C@H](C)[C@@H](CN(C)Cc2ccc(Oc3ccccc3)cc2)OCc2ccccc2-c2c(n(C)c3ccccc23)C1=O | 46 | . | -91*
C[C@@H]1CCCCO[C@@H](CN(C)Cc2ccncc2)[C@@H](C)CN([C@H](C)CO)C(=O)c2cc(NC(=O)CCCCCC(=O)Nc3ccccc3N)ccc2O1 | -3 | . | -37
C[C@@H]1CN([C@H](C)CO)C(=O)c2cc(NC(=O)Nc3ccccc3)ccc2O[C@@H]1CN(C)Cc1ccc(C(=O)Nc2ccccc2N)cc1 | 3 | 36 | -85*
Cc1ccc(S(=O)(=O)N(C)C[C@@H]2OCCCC[C@H](C)Oc3ccc(NS(=O)(=O)c4ccc(Cl)cc4)cc3C(=O)N([C@H](C)CO)C[C@@H]2C)cc1 | 0 | 108* | -46
C[C@@H]1CN([C@H](C)CO)S(=O)(=O)c2ccc(/C=C/c3ccccc3)cc2O[C@H]1CN(C)C(=O)Nc1cc(F)ccc1F | 11 | . | -84*
CO[C@@H]1CN(C)C(=O)c2ccc(NC(=O)Nc3ccc(C(F)(F)F)cc3)cc2OC[C@H](C)NC[C@@H]1C | . | 0 | -21
C[C@H](CO)N1C[C@H](C)[C@@H](CN(C)C)Oc2c(NC(=O)Nc3ccccc3)cccc2C1=O | 18 | 0 | -1
O=C(C[C@H]1CC[C@@H]2[C@H](COC[C@H](O)CN2C(=O)Nc2ccc(C(F)(F)F)cc2)O1)NC1Cc2ccccc2C1 | -100*! | 38 | -14
CNC[C@@H]1Oc2ccc(NS(=O)(=O)c3cn(C)cn3)cc2CC(=O)N([C@H](C)CO)C[C@@H]1C | 0 | 98* | 6
C[C@H](CO)N1C[C@H](C)[C@H](CN(C)S(=O)(=O)c2ccccc2)Oc2ccc(NS(C)(=O)=O)cc2CC1=O | 6 | 36 | 12
C/C=C/c1ccc([C@H]2[C@@H](CO)N(CC3CCCC3)C23CN(C(=O)CC2CC2)C3)cc1 | -1 | . | -87*
C[C@@H]1CCCCO[C@H](CN(C)CC2CCCCC2)[C@@H](C)CN([C@H](C)CO)C(=O)c2cc(NC(=O)c3ccccc3)ccc2O1 | 13 | 90 | -40
C[C@@H]1CCCCO[C@H](CN(C)C(=O)Cc2ccccc2)[C@H](C)CN([C@@H](C)CO)C(=O)c2cc(NS(=O)(=O)c3ccc(Cl)cc3)ccc2O1 | -4 | 87 | -40
N#C[C@H]1[C@H](c2ccc(-c3ccccc3F)cc2)[C@H](CO)N1C(=O)c1ccccn1 | 5 | 21 | -34
COc1cccc(-c2cnc3c(c2)C(=O)N([C@@H](C)CO)C[C@H](C)[C@@H](CN(C)CC2CCCC2)O3)c1 | -1 | . | -6
